Experiment [1] is described as follows: ATG_CRE_CIS: Attagene CIS-FACTORIAL HepG2 Assay for human cAMP Responsive Element (CRE) binding protein 3 (AID 2282926). The note with it: HepG2 CRE cis-reporter, Attagene multiplexed mRNA; actives raise or lower the signal. In outline: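 HepG2 cells transiently transfected with cis-element-driven multiple reporter transcription units; CRE reporter mRNA measured 24 h after dosing by RT-PCR, 6-FAM labelling, HpaI digestion and capillary electrophoresis. Bidirectional fit versus DMSO baseline.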

Experiment [2] deals with CCAAT/enhancer-binding protein beta (Homo sapiens) (UniProt P17676). The experiment is described as follows: ATG_C_EBP_CIS: Attagene CIS-FACTORIAL HepG2 Assay for human CCAAT/Enhancer Binding Protein (C/EBP) beta (AID 2282927). The note with it: HepG2 Attagene cis-factorial transcription factor reporter; actives raise or lower the signal. Summed up: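 Transiently transfected HepG2 (MRTU library, endogenous TF-driven promoters); 24 h dosing; total RNA → oligo(dT) RT → PCR → 6-FAM primer extension → HpaI digest → CE; fit bidirectionally vs DMSO.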

Experiment [3] is described as follows: ATG_CMV_CIS: Attagene CIS-FACTORIAL HepG2 Assay for human CMV (Internal Marker) (AID 2282928).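 Further: endpoint acts as a background internal control marker rather than a target.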 The note with it: HepG2 CMV promoter reporter, transcription factor profiling; actives raise or lower the signal. In outline:
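CMV internal-marker background readout in transiently transfected HepG2 cells bearing cis-regulated reporter units. Reporter mRNA is measured 24 h after dosing by RT-PCR and capillary electrophoresis, with bidirectional fitting against DMSO.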

Experiment [4] has as its target Aryl hydrocarbon receptor (Homo sapiens) (UniProt P35869). In words: ATG_Ahr_CIS: Attagene CIS-FACTORIAL HepG2 Assay for human Aryl Hydrocarbon Receptor (Ahr) (AID 2282930). The note with it: HepG2 AhR cis-factorial reporter transcription; actives raise or lower the signal. Summed up: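 Read-out: reporter mRNA quantified by RT-PCR with fluorescent primer extension and capillary electrophoresis. Human HepG2 liver cells carried transfected cis-promoter reporter units and were exposed to chemical for 24 h; gain or loss fitted relative to DMSO.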

A short description of experiment [5]: ATG_AP_2_CIS: Attagene CIS-FACTORIAL HepG2 Assay for human Activator Protein 2 (AP-2) (AID 2282932). The note with it: HepG2 AP-2 cis-reporter, Attagene transcription factor profiling; actives raise or lower the signal. Summed up: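 HepG2 cells transiently transfected with cis-element reporter units and exposed for 24 h. Reporter mRNA measured by RT-PCR, FAM labelling, HpaI digestion and capillary electrophoresis. Changes in either direction fitted relative to DMSO.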

Experiment [6] addresses Transcription factor E2F1 (Homo sapiens) (UniProt Q01094). In words: ATG_E2F_CIS: Attagene CIS-FACTORIAL HepG2 Assay for human E2F Transcription Factor 1 (AID 2282935). The note with it: HepG2 Attagene cis-reporter, E2F reporter RNA transcripts; actives raise or lower the signal. Summed up: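 Endogenous E2F1 activity read through cis-promoter reporter units transfected into HepG2. After 24 h compound treatment, reporter mRNA measured by RT-PCR, HpaI digestion and capillary electrophoresis. Bidirectional fit versus DMSO.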

The nature of experiment [7]: ATG_E_Box_CIS: Attagene CIS-FACTORIAL HepG2 Assay for human Enhancer Box (E-box) (AID 2282936). The note with it: HepG2 E-box cis-reporter transcription, actives raise or lower the signal. In outline:
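HepG2 cells transiently transfected with multiplexed cis-element reporter units, dosed 24 h; reporter mRNA quantified by RT-PCR, 6-FAM labelling, HpaI digestion and capillary electrophoresis. E-box (USF1) signal fitted bidirectionally vs DMSO.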

The nature of experiment [8]: ATG_M_61_CIS: Attagene CIS-FACTORIAL HepG2 Assay for M61 Transcription Factor (Internal Marker) (AID 2282937). The note with it: HepG2 Attagene CIS-FACTORIAL M61 internal marker reporter; actives raise or lower the signal. In outline: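 Multiplexed reporter mRNA assay, HepG2 human hepatoma cells, 24 h treatment. Signal: FAM-labelled, HpaI-digested RT-PCR fragments by CE. Fit: bidirectional, baseline DMSO.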

A short description of experiment [9]: ATG_EGR_CIS: Attagene CIS-FACTORIAL HepG2 Assay for human Early Growth Response 1 (EGR1) (AID 2282938). The note with it: HepG2 Attagene CIS-FACTORIAL EGR reporter mRNA; actives raise or lower the signal. Summed up:
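Multiplexed cis-reporter system in human hepatoma HepG2 cells, transiently transfected. Cells are dosed for 24 h; reporter transcripts are amplified, fluorescently tagged and sized by capillary electrophoresis, with DMSO as negative control.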

Experiment [10] is described as follows: ATG_M_19_CIS: Attagene CIS-FACTORIAL HepG2 Assay for M19 Transcription Factor (Internal Marker) (AID 2282939). The note with it: HepG2 Attagene CIS-FACTORIAL M19 internal marker reporter; actives raise or lower the signal. In outline: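 In this multiplexed cell assay, transiently transfected HepG2 reporter units report endogenous transcription-factor activity; after 24 hours of treatment, labelled reporter cDNA fragments are quantified by capillary electrophoresis and fitted bidirectionally against DMSO.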

Experiment [11] is described as follows: ATG_ERE_CIS: Attagene CIS-FACTORIAL HepG2 Assay for Estrogen Response Element (ERE) (AID 2282940). The note with it: HepG2 ERE cis-reporter, Attagene RNA transcript; actives raise or lower the signal. Summed up:
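Measuring endogenous transcription factor output, the assay doses transfected HepG2 cells for 24 hours and quantifies reporter transcripts by fluorescent RT-PCR and capillary electrophoresis, with DMSO as baseline.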

Experiment [12] in a line: ATG_Ets_CIS: Attagene CIS-FACTORIAL HepG2 Assay for human Erythroblast Transformation Specific (ETS) (AID 2282941). The note with it: HepG2 ETS cis-reporter transcription, actives raise or lower the signal. Summed up:
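HepG2 cells transfected with multiple cis-regulated reporter units measuring endogenous ETS-driven transcription, 24 h after dosing. Reporter mRNA quantified by RT-PCR with capillary electrophoresis; bidirectional fit relative to DMSO.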

The nature of experiment [13]: ATG_FoxO_CIS: Attagene CIS-FACTORIAL HepG2 Assay for human Forkhead box O (FoxO) (AID 2282943). The note with it: HepG2 Attagene cis-reporter, FoxO element, mRNA; actives raise or lower the signal. Summed up:
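Read-out: fluorescence of 6-FAM-labelled reporter cDNA fragments resolved by capillary electrophoresis. Transiently transfected HepG2 cells were dosed for 24 h; activity fitted in both directions relative to DMSO controls.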

The nature of experiment [14]: ATG_GATA_CIS: Attagene CIS-FACTORIAL HepG2 Assay for human GATA Binding Protein (AID 2282944). The note with it: HepG2 GATA cis-element reporter, Attagene multiplex mRNA; actives raise or lower the signal. Summed up:
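Measures endogenous transcription factor-driven reporter mRNA in HepG2 cells transiently carrying cis-regulated constructs. 24 h dosing; RNA via oligo(dT) reverse transcription, PCR, HpaI digestion, capillary electrophoresis; fitted relative to DMSO.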

Experiment [15] is described as follows: ATG_GLI_CIS: Attagene CIS-FACTORIAL HepG2 Assay for human Zinc Finger Protein GLI1 (AID 2282945). The note with it: HepG2, Attagene cis-factorial reporter mRNA, GLI element; actives raise or lower the signal. Summed up: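 Transiently transfected HepG2 cells report endogenous transcription factor activity via cis-element-driven reporter units. After 24 h compound exposure, reporter mRNA was measured by RT-PCR with capillary electrophoresis; bidirectional fitting against DMSO baseline.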

Experiment [16] in a line: ATG_AP_1_CIS: Attagene CIS-FACTORIAL HepG2 Assay for human Activator Protein 1 (AP-1) (AID 2282931). The note with it: HepG2 Attagene cis-factorial AP-1 reporter mRNA; actives raise or lower the signal. Summed up:
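We transfected HepG2 cells transiently with a set of cis-regulated reporter transcription units, dosed them for 24 h, and quantified reporter mRNA via RT-PCR and capillary electrophoresis, scoring gain or loss of signal relative to DMSO.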

Experiment [17] can be described thus: ATG_BRE_CIS: Attagene CIS-FACTORIAL HepG2 Assay for human Bone Morphogenetic Protein (BMP) Response Element (BRE) (AID 2282933). The note with it: HepG2 BMP response element reporter, Attagene transcription factor profiling; actives raise or lower the signal. Summed up:
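After a 24 h chemical treatment, transiently transfected HepG2 cells were lysed for RNA; reporter transcripts were quantified by fluorescent RT-PCR and capillary electrophoresis, normalised to DMSO.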

Experiment [18] addresses Retinoic acid receptor alpha (Homo sapiens) (UniProt P10276). In words: ATG_DR5_RAR_CIS: Attagene CIS-FACTORIAL HepG2 Assay for human Retinoic Acid Receptor Alpha (RARE), DR5 submotif (AID 2282934). The note with it: HepG2 Attagene cis-factorial RARE DR5 reporter, mRNA; actives raise or lower the signal. Summed up:
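Read-out: DR5-driven reporter transcript measured by RT-PCR, 6-FAM primer extension, HpaI digest and capillary electrophoresis. Human HepG2 liver cells carry transiently transfected cis-element reporter constructs; dosing lasts 24 h. Gain or loss of signal fitted against DMSO baseline.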

Experiment [19] deals with Hepatocyte nuclear factor 3-beta (Homo sapiens) (UniProt Q9Y261). The experiment is described as follows: ATG_FoxA2_CIS: Attagene CIS-FACTORIAL HepG2 Assay for human Forkhead box A2 (FOXA2) (AID 2282942). The note with it: HepG2 cis-reporter transcription factor activity, 24 h; actives raise or lower the signal. Summed up:
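Multiplexed cis-element reporter assay in transiently transfected HepG2. Twenty-four hours post-dosing, RNA was reverse-transcribed, amplified, FAM-labelled, HpaI-digested and separated by CE. Activity gain or loss relative to DMSO.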

The values that follow come from PubChem BioAssay (EPA / NIEHS).

The source made the active and inactive calls. How the source made its calls: active means hit-call score of the fitted dose curve at least 0.9, where 1 is the maximum; inactive means score below 0.9.

Chain of CCAAT/enhancer-binding protein beta (Homo sapiens) (P17676 whole entry, looked up): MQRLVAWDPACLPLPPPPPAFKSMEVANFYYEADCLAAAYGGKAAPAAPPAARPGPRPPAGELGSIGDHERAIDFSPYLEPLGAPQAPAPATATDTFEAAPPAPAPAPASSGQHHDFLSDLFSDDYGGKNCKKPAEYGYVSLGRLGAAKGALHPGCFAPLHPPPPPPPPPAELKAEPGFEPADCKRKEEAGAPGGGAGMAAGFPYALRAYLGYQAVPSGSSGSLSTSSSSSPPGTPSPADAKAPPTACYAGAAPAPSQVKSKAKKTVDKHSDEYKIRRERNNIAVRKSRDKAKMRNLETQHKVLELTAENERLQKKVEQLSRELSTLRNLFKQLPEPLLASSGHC
Chain of Aryl hydrocarbon receptor (Homo sapiens) (P35869 whole entry, looked up): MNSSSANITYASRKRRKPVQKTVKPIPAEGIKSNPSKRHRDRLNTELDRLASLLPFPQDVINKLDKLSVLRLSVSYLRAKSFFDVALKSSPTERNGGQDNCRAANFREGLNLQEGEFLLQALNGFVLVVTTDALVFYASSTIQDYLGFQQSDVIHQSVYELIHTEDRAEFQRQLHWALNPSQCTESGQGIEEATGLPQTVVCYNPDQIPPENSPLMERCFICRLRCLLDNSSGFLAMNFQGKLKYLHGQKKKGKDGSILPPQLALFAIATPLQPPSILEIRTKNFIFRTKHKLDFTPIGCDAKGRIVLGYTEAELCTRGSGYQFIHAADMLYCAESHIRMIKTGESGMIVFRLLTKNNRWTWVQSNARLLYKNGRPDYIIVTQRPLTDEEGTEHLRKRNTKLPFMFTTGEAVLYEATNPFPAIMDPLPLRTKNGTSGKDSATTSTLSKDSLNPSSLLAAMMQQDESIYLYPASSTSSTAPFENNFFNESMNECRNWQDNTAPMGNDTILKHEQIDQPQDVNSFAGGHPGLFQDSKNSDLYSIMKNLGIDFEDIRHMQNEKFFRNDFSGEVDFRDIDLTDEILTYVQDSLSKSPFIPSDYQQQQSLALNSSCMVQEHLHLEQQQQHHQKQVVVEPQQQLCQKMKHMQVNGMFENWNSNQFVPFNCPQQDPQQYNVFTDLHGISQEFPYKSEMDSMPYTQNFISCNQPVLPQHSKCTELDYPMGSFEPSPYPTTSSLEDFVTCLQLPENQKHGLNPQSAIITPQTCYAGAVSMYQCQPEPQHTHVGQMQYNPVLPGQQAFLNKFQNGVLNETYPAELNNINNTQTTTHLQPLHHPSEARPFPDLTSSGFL
Chain of Transcription factor E2F1 (Homo sapiens) (Q01094 whole entry, looked up): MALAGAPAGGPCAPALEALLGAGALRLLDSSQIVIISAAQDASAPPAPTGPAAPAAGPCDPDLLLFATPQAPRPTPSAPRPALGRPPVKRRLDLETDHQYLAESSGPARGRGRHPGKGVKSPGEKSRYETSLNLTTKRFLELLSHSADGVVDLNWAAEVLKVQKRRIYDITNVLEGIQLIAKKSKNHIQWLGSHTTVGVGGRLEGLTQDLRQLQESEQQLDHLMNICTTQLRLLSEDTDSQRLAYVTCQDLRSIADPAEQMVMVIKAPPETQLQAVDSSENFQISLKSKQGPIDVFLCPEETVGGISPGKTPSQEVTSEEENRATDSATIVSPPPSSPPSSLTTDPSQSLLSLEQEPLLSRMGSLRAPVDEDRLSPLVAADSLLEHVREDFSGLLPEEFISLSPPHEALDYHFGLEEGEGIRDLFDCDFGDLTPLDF
Chain of Retinoic acid receptor alpha (Homo sapiens) (P10276 whole entry, looked up): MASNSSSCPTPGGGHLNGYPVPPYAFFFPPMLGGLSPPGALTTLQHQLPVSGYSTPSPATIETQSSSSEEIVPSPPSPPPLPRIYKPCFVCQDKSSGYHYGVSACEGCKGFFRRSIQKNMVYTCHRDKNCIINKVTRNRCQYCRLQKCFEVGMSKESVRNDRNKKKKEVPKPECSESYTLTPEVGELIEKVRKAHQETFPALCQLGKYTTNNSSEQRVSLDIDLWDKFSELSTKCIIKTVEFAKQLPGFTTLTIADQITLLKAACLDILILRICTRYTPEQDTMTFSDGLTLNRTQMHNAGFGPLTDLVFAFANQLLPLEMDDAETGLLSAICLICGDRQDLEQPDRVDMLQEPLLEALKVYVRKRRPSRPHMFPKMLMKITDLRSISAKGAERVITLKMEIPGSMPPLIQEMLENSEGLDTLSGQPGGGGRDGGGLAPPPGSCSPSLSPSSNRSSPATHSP
Chain of Hepatocyte nuclear factor 3-beta (Homo sapiens) (Q9Y261 whole entry, looked up): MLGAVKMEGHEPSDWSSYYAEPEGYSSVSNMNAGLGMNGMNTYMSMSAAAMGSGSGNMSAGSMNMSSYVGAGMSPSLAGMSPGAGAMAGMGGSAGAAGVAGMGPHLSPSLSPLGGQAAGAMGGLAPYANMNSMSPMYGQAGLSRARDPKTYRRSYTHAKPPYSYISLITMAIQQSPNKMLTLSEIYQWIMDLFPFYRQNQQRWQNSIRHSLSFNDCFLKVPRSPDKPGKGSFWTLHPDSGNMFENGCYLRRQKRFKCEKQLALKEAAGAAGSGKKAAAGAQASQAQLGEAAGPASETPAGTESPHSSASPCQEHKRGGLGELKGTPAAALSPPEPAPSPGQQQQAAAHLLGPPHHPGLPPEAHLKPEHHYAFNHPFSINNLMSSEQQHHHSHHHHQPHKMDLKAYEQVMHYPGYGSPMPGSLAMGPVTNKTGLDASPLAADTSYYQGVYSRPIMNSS

For the compound `CCc1c(C)cc(N)c(CC)c1N`, the compound was classed as inactive in experiment [1], in experiment [2], in experiment [3], in experiment [5], in [6] and in experiment [7]. Also, the call in experiment [8], in [9], in experiment [10], in [11], in [12] and in experiment [13] was inactive. Moreover, the result in experiment [14] and in experiment [15] was inactive. For the same compound, in experiment [4], the concentration at half-maximal activity (AC50) is 79.3 µM (active).
With `O=c1oc(=O)c2cc3c(=O)oc(=O)c3cc12`, the result in experiment [1], in experiment [2], in experiment [3], in experiment [16], in [5] and in experiment [17] was inactive. In addition, the compound was called inactive in experiment [18], in [6], in experiment [7], in experiment [8], in experiment [9] and in [10]. In addition, the compound was classed as inactive in experiment [12], in [19], in experiment [13], in [14] and in [15].
Turning to `C/C=C(\C)C(=O)OCc1ccccc1`, the compound was called inactive in [1], in experiment [2], in [3], in [4], in experiment [16] and in experiment [5]. The call in experiment [17], in experiment [18], in experiment [6], in [7], in experiment [8] and in [9] was inactive. Moreover, the compound was classed as inactive in experiment [10], in experiment [12], in experiment [19], in experiment [13], in experiment [14] and in experiment [15].
For `COc1cccc(OC)c1`, the result in [1], in [2], in experiment [3], in [16], in experiment [5] and in [17] was inactive. For the same compound, the result in [6], in experiment [7], in experiment [8], in experiment [9], in experiment [10] and in experiment [12] was inactive. The call in experiment [19], in experiment [13], in experiment [14] and in [15] was inactive.
Regarding `CC(=O)C(C)=O`, the call in experiment [1], in experiment [2], in experiment [4], in experiment [16], in experiment [5] and in experiment [17] was inactive. In addition, the result in experiment [6], in experiment [7], in experiment [8], in experiment [9], in [10] and in experiment [12] was inactive. Further, the compound was classed as inactive in [19], in experiment [13], in experiment [14] and in experiment [15]. In addition, the AC50 in experiment [3] was 40.6 µM (active).
Consider `CCn1c2ccccc2c2cc(N)ccc21`, for which the outcome in experiment [1], in experiment [2], in experiment [16], in experiment [5], in experiment [6] and in experiment [8] was inactive. Further, the compound was classed as inactive in [9], in experiment [10], in experiment [12], in [19], in experiment [13] and in experiment [14]. The result in experiment [15] was inactive. Moreover, the AC50 in experiment [3] is 31.7 µM (active); in experiment [4], 5.05 µM (active); in experiment [17] it was 100 µM (active).
For the compound `CCCCOCCOCCSC#N`, the compound was called inactive in experiment [1], in experiment [2], in [3], in experiment [4], in [5] and in experiment [18]. Further, the call in experiment [6], in experiment [7], in experiment [9], in experiment [12], in [19] and in [13] was inactive. Also, the compound was called inactive in experiment [14] and in experiment [15].
For the compound `CC(C)C(C)(C)C(C)(C)C(C)(C)S`, the outcome in experiment [1], in [2], in [3], in experiment [4], in [16] and in experiment [5] was inactive. In addition, the compound was classed as inactive in [17], in experiment [7], in experiment [8], in experiment [9], in experiment [10] and in [12]. Further, the outcome in [19], in experiment [13] and in experiment [15] was inactive.

The AC50 is the concentration at which the activity in the assay is half-maximal.
